Assay results reported in PubChem BioAssay (Tox21).
Where “and” joins values, the source holds several entries; their conditions need not be identical. Equal values may be shown once. Records with an inconclusive call do not appear. Calls of active or inactive are those of the source. Unless noted, the call rests on the fitted dose curve.

Experiments:
[1] = qHTS assay to identify small molecule antagonists of the vitamin D receptor (VDR) signaling pathway - cell viability counter screen (AID 743225; active means well fitted curve in the direction sought with a large enough effect in the repeat runs; an effect the other way counts as inactive or inconclusive; further: nearly all actives have a fitted effect of over 50% in size; further: potency means the concentration at half of the fitted maximal effect; on viability change, negative = cytotoxic: on the % scale 0 is the no-effect control and ±100 the full control effect)
Summary of the method: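 Same-well multiplex: following 16 h treatment of HEK 293T cells carrying a UAS-driven beta-lactamase reporter with compound and agonist (3 nM final), and a 2 h FRET substrate step, CellTiter-Glo was added and luminescence read after 30 min.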

[2] = qHTS assay to identify small molecule agonists of the NFkB signaling pathway - cell viability counter screen (AID 1159515); further: nearly all actives have a fitted effect of over 55% in size; further: potency means the concentration at half of the fitted maximal effect; on activity, negative = cytotoxic: series mostly up to about 61 µM; on the % scale 0 is the no-effect control and ±100 the full control effect
Summary of the method: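 NFkB-bla ME-180 cells, 2,000/well, plated overnight at 37 C; compound added for 5 hr at 37 C. Viability read in the same wells as the bla reporter, by CellTiter-Glo luminescence after 30 min at room temperature.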

[3] = qHTS assay to identify small molecule agonists of the endoplasmic reticulum stress response signaling pathway - cell viability counter screen (AID 1159517); further: nearly all actives have a fitted effect of over 50% in size; further: potency means the concentration at half of the fitted maximal effect
Summary of the method: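 CellTiter-Glo was added to wells already read for beta-lactamase FRET, and luminescence was recorded 30 min later. Cells: ESRE-bla HeLa, 1,500 per well, compound exposure 5 hr at 37 C.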

[4] = qHTS assay to identify small molecule antagonists of the retinoid-related orphan receptor gamma (ROR-gamma) signaling pathway - cell viability counter screen (AID 1159520; active means well fitted curve in the direction sought with a large enough effect in the repeat runs; an effect the other way counts as inactive or inconclusive; further: nearly all actives have a fitted effect of over 50% in size; further: potency means the concentration at half of the fitted maximal effect)
Summary of the method: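 Tet-on ROR gamma CHO cells (1,000/well) were plated 4 hr, given compounds in DMSO for 2 hr at 37 C, then induced with 1 uM final doxycycline for 16 hr. Viability was read as ATP by CellTiter-Glo luminescence after 30 min.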

[5] = biological target: Nuclear receptor ROR-gamma (Homo sapiens) (UniProt P51449); test: qHTS assay to identify small molecule antagonists of the retinoid-related orphan receptor gamma (ROR-gamma) signaling pathway (AID 1159521; active means well fitted curve in the direction sought with a large enough effect in the repeat runs; an effect the other way counts as inactive or inconclusive; further: nearly all actives have a fitted effect of over 50% in size; further: potency means the concentration at half of the fitted maximal effect)
Summary of the method: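 Inducible-expression reporter assay: doxycycline (1 uM final) switched on RORγ in CHO cells bearing a ROR response element-luciferase construct, with test compounds present from 2 h beforehand. Decreased luminescence after 16 h defined antagonist activity.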

[6] = qHTS assay to identify small molecule agonists of the AP-1 signaling pathway - cell viability counter screen (AID 1159525); further: nearly all actives have a fitted effect of over 55% in size; further: potency means the concentration at half of the fitted maximal effect
Summary of the method: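 ME-180 AP-1-bla, 2500 cells/well, Opti-MEM + 0.5% dialyzed FBS; overnight 37 °C; cpd 15-pt titration, 5 h 37 °C; CellTiter-Glo 30 min RT; luminescence read; normalised to TOAB and DMSO controls.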

[7] = qHTS assay to identify small molecule agonists of the AP-1 signaling pathway (AID 1159526); further: on the % scale 0 is the no-effect control and ±100 the full control effect
[8] = biological target: Retinoic acid receptor RXR-alpha (Homo sapiens) (UniProt P19793); test: qHTS assay to identify small molecule agonists of the RXR signaling pathway (AID 1159527); further: nearly all actives have a fitted effect of over 35% in size; further: potency means the concentration at half of the fitted maximal effect
Retinoic acid receptor RXR-alpha (Homo sapiens), sequence (P19793 whole entry, looked up): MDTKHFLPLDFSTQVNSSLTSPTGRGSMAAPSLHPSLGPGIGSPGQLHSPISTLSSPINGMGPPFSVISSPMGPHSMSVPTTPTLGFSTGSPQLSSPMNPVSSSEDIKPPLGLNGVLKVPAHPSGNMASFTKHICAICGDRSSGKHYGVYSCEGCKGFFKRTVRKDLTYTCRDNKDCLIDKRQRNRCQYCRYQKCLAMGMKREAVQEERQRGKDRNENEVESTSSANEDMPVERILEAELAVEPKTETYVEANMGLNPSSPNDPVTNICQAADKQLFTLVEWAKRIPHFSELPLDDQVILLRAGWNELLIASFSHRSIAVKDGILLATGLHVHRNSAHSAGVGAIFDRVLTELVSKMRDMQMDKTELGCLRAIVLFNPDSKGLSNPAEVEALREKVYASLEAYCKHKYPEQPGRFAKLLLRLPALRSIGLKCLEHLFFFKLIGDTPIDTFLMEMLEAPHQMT
Summary of the method: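 Compounds in DMSO were added to RXR-alpha-UAS-bla HEK 293T cells kept in 2% charcoal-stripped serum, and incubated 16 hr at 37 C with 5% CO2. Reporter signal came from a 2 hr B/G FRET substrate step.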

[9] = qHTS assay to identify small molecule agonists of the RXR signaling pathway - cell viability counter screen (AID 1159529; active means well fitted curve in the direction sought with a large enough effect in the repeat runs; an effect the other way counts as inactive or inconclusive; further: nearly all actives have a fitted effect of over 50% in size; further: potency means the concentration at half of the fitted maximal effect)
Summary of the method: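 Counter screen: CellTiter-Glo luminescence. Cells: RXR-alpha-UAS-bla HEK 293T. Medium: 2% charcoal-stripped FBS. Treatment: 16 h, 37 C. Reagent incubation: 30 min, RT.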

[10] = qHTS assay to identify small molecule agonists of the endoplasmic reticulum stress response signaling pathway (AID 1159516; active means well fitted activation curve with a large enough effect in the signal ratio in the repeat runs, not every such curve was filed as active; the % refers to the signal ratio; further: on the % scale 0 is the no-effect control and ±100 the full control effect)
Summary of the method: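 CellSensor ESRE-bla HeLa cells, 1,500 per well, plated overnight, then exposed to compounds for 5 hr at 37 C. Beta-lactamase reporter read with LiveBLAzer B/G FRET substrate after 2 hr at room temperature, 405 nm excitation, 460 and 530 nm emission.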

C=C(C)c1cccc(C(=C)C)c1
inactive: Potency [1] | Potency [2] | Potency [3] | Potency [4] | Potency [5] | Potency [6] | Potency [7] | Potency [8] | Potency [9]

C#Cc1ccc(-c2ccccc2F)cc1
inactive: Potency [2] | Potency [3] | Potency [4] | Potency [5] | Potency [6] | Potency [7] | Potency [8] | Potency [9]

CCCCCCCCCCC[C@@H](C[C@@H]1OC(=O)[C@H]1CCCCCC)OC(=O)[C@H](CC(C)C)NC=O
inactive: Potency [2] | Potency [3] | Potency [6] | Potency [7] | Potency [8] | Potency [9]
active: Potency [4] 11.9 µM | Potency [5] 16.8 µM

CCCCOC(=O)CC
inactive: Potency [1] | Potency [2] | Potency [3] | Potency [4] | Potency [5] | Potency [6] | Potency [7] | Potency [9]

CC(=O)OCC=C(C)C
inactive: Potency [1] | Potency [2] | Potency [3] | Potency [4] | Potency [5] | Potency [6] | Potency [7] | Potency [8] | Potency [9]

C1CCC(SSC2CCCCC2)CC1
inactive: Potency [2] | Potency [3] | Potency [4] | Potency [5] | Potency [6] | Potency [7] | Potency [8] | Potency [9]

Cc1c(C)c2c(c(C)c1OC(=O)c1cccnc1)CC[C@@](C)(CCC[C@H](C)CCC[C@H](C)CCCC(C)C)O2
inactive: Potency [1] | Potency [2] | Potency [3] | Potency [4] | Potency [5] | Potency [6] | Potency [7] | Potency [8] | Potency [9]

O=C1OC2(c3ccc(O)cc3Oc3cc(O)ccc32)c2ccc(N=C=S)cc21
inactive: Potency [1] | Potency [2] | Potency [3] | Potency [4] | Potency [5] | Potency [6] | Potency [7] | Potency [9]

CC(C)OC(=O)C(O)(CC(=O)O)CC(=O)O
active: Potency [8] 21.9 µM
inactive: Potency [2] | Potency [3] | Potency [4] | Potency [5] | Potency [6] | Potency [7] | Potency [9]

CCOC(=O)NNc1ccc(N(CC)CC(C)O)nn1 (configuration not stated)
inactive: Potency [1] | Potency [2] | Potency [3] | Potency [4] | Potency [5] | Potency [6] | Potency [7] | Potency [8] | Potency [9]

CC(C)=CCNc1ncnc2c1ncn2[C@@H]1O[C@H](CO)[C@@H](O)[C@H]1O
inactive: Potency [7]
active: Potency [2] 8.49 µM | Potency [3] 13.4 µM | Potency [4] 10.6 µM | Potency [5] 13.3 µM | Potency [6] 6.01 µM

Cc1cc(C(C)(C)C)cc(C)c1CC1=NCCN1
inactive: Potency [1] | Potency [2] | Potency [3] | Potency [4] | Potency [5] | Potency [6] | Potency [7] | Potency [8]

Cc1c(C)c2c(c(C)c1O)CC[C@@](C)(CCC[C@H](C)CCC[C@H](C)CCCC(C)C)O2
inactive: Potency [1] | Potency [2] | Potency [3] | Potency [4] | Potency [5] | Potency [6] | Potency [7] | Potency [8] | Potency [9]

COCCOc1cc2cc(C(=O)NC3CCN(C(C)C)CC3)n(CC(=O)Nc3ccc(Cl)cn3)c2cn1
inactive: Potency [1] | Potency [2] | Potency [3] | Potency [4] | Potency [5] | Potency [6] | Potency [7] | Potency [8] | Potency [9]

NC[C@H]1O[C@H](O[C@H]2[C@H](O[C@@H]3O[C@H](CO)[C@@H](O)[C@H]3O)C(O)[C@H](N)C[C@@H]2N)[C@H](N)[C@@H](O)[C@@H]1O (some centres not stated)
inactive: activity, negative = cytotoxic [2] 0.788% [at 6.95 µM] | activity change, negative = cytotoxicity [3] -1.85% [at 6.95 µM] | activity, negative = cytotoxicity [4] 4.86% [at 8.39 µM] | activity change, negative = inhibition [5] 9.94% [at 8.39 µM] | viability change, negative = cytotoxic [6] 9.44% [at 6.97 µM] | activation [7] -3.58% [at 6.97 µM] | activation [8] 5.85% [at 6.98 µM] | activity change, negative = cytotoxicity [9] 3% [at 6.97 µM]

CC(C)CCCCCOC(=O)CCS
inactive: Potency [1] | Potency [2] | Potency [10] | Potency [7] | Potency [9]

Cc1c(N)cccc1C(F)(F)F
inactive: Potency [1] | Potency [2] | Potency [3] | Potency [4] | Potency [5] | Potency [6] | Potency [7] | Potency [8] | Potency [9]

Cc1cc(-n2nc3ccc(Cl)cc3n2)c(O)c(C(C)(C)C)c1
inactive: Potency [1] | Potency [2] | Potency [3] | Potency [6] | Potency [7] | Potency [8] | Potency [9]

CCC(COC(=O)CCS)(COC(=O)CCS)COC(=O)CCS
inactive: Potency [2] | Potency [3] | Potency [4] | Potency [5] | Potency [7] | Potency [8] | Potency [9]

Cc1cc(=O)oc2cc(O)cc(O)c12
inactive: Potency [1] | Potency [2] | Potency [3] | Potency [5] | Potency [6] | Potency [7] | Potency [9]

CCn1c2ccccc2c2cc([N+](=O)[O-])ccc21
inactive: Potency [2] | Potency [3] | Potency [4] | Potency [7] | Potency [9]

O=C(O)Cc1ccccc1Nc1c(Cl)cccc1Cl
inactive: Potency [2] | Potency [3] | Potency [4] | Potency [7] | Potency [9]

OC/C=C/CO
inactive: Potency [1] | Potency [2] | Potency [3] | Potency [5] | Potency [7] | Potency [8] | Potency [9]

O=C(O)c1cc(-c2ccc(F)cc2F)ccc1O
inactive: Potency [2] | Potency [3] | Potency [4] | Potency [7] | Potency [9]

O=C1c2ccccc2C(=O)N1SC1CCCCC1
active: Potency [1] 48.9 µM | Potency [3] 43.6 µM | Potency [4] 48.5 µM and 54.5 µM | Potency [5] 27.3 µM | Potency [9] 48.9 µM and 49 µM
inactive: Potency [2]
